According to PubChem BioAssay AID1347426 (Functional Genomics Laboratory (NCATS/FGL), 2020):
In all, about 31,000 sequences went through this assay and about 1,400 (4.5%) were called active. This is one part of a sample in which actives are shown more often than they occur.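 The calls were made as follows: active = median seed-adjusted z-score above 1 or below -1; inactive = the rest.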

test: Novel Modifiers of Survival Motor Neuron (SMN) Protein: Gene Identification via Genome-wide siRNA Screen; details: HEK293T SMN2-luciferase reporter, siRNA knockdown, 72 h; actives lie on both sides;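 also: luminescence tracks full-length SMN protein made from the SMN2 reporter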
Procedure, shortened: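 Genome-wide siRNA screen (10418 genes, 3 siRNAs each, 1 pmol per well) by reverse transfection in HEK293T cells stably carrying an SMN2-luciferase reporter; luminescence after 72 hours, normalized to negative-control siRNA, log10-transformed, MAD-scored.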

| Sequence | median seed-adjusted z-score |
| --- | --- |
| GGAAGUACCUGAGUGUGCATT against MTCH1 | 0 (inactive) |
| CCAUGCUGUCUAUAGCCUATT against TRPC5 | -1.14 (active) |
| CAAGGGUAUUAUUCGAGUUTT against PPP1R3A | -0.241 (inactive) |
| UACCUGUGGUCAUUCCUUATT against HHATL | 0.497 (inactive) |
| CCAUAGAAUUCAAAAUCCUTT against BCL2L14 | -0.859 (inactive) |
| GAGAAAGUGUGAACUUACATT against XRCC2 | 0 (inactive) |
| CAGGUAUAUCAAUUUUUCATT against PRICKLE3 | 0.0332 (inactive) |
| CAUUCGCUCUGGUACUUAUTT against CRYZ | -0.809 (inactive) |
| CGAAUCAUUUGGGAAUUGATT against IDH1 | 0.421 (inactive) |
| AGCCCUUGACCUUAUCUAATT against CSTB | 1.08 (active) |
| GGACAUAAUGUAUUAUACUTT against DDHD1 | 0 (inactive) |
| GCCGAGCUCUUUAUCCUCUTT against TRHDE | 0.429 (inactive) |
| GGAAGGAAUUCAACCGGAUTT against ZNF366 | 0.585 (inactive) |
| CCUUUAACCAGUCUGCACATT against ZNF85 | -1.01 (active) |
| CGGUCACAAUUUGCGCUGATT against ST8SIA3 | -0.848 (inactive) |
| CGGGAUAAUUUUGACAAGATT against NXF2 | -0.0513 (inactive) |
| ACCUGGUGGUGUCAACUCATT against PTOV1 | 0.115 (inactive) |
| CUUAAUUCUUGGUCUAUGATT against SP6 | -0.176 (inactive) |
| GGUCCGAUGUUACGUCUAATT against TIGD4 | -0.553 (inactive) |
| GGAUGGAAGAUAGCUUGAATT against CPEB4 | -0.53 (inactive) |
| GGAGUGCCCACAGUCAGAATT against SMUG1 | -1.38 (active) |
| CGUUCGGAAUAACUGAAAUTT against GNG7 | -0.205 (inactive) |

| Sequence | median seed-adjusted z-score |
| --- | --- |
| CAGUCCCUCUAUCACAUAUTT against ERH | -1.25 (active) |
| GCAAUAGGAUGGAUGAUCATT against GPSM2 | -0.755 (inactive) |
| CAACACCGCCCACAACAAATT against TRIM25 | 0.859 (inactive) |
| GGACGACACGUUCUACCUGTT against ENDOG | -0.336 (inactive) |
| GCUUCCAACUGCUUAUAUATT against TP53RK | 0 (inactive) |
| CCUGGAUCCAAAUAGCGAATT against SMARCA2 | -0.458 (inactive) |
| GUAUGUCAAGGAGAACGGATT against CTSL2 | -1.04 (active) |
| CUUUGGAACAAAUACCGAATT against NXN | 0.175 (inactive) |
| UGAAAGGACUUGUCUGAAATT against CHST6 | 0.372 (inactive) |
| AGGUCAAGCUUAGUGACAATT against ZDHHC8 | 0 (inactive) |
| GCAUGUUAUUGAAUUAUCATT against TM9SF2 | 1.09 (active) |
| CGAGACGUAUUAUAUCUUUTT against COL4A3BP | 0.0391 (inactive) |
| ACAACGUGGUGAGAUGCAATT against LOXL1 | 0.0435 (inactive) |
| AGAUACUGGUAUUGCUCGATT against SNRPB | -3.17 (active) |
| GAGAGUAAAUAUGCGAAUATT against ATP8B1 | 0.357 (inactive) |
| GCUGAAAUCAAAAAGCGGATT against RAB1B | 1.55 (active) |
| GCUUGGAGGAUUUCAUGGATT against POFUT1 | 0 (inactive) |
| CCAUAUUCCUCAUGCAUGUTT against FCRL5 | -0.138 (inactive) |
| CAUUAUCACUGGUGCACUUTT against CHN1 | 2.1e-05 (inactive) |
| AGUUAUUGCUACUUCAGAATT against CX3CR1 | -0.292 (inactive) |
| CAGUUAAAGGUCAAGAUAATT against PI3 | 0.493 (inactive) |
| CUGCUCUAAUUACACCGUATT against CILP | 0.0436 (inactive) |

| Sequence | median seed-adjusted z-score |
| --- | --- |
| CAGGAAGUCUGACCAAUAATT against LPL | 0.389 (inactive) |
| CAGAAGUUGUGCAAUCCAATT against ADAM32 | 1.75 (active) |
| GGAUAGUGAGGAUAAGGAATT against PPP1R15A | 0.539 (inactive) |
| CCAUCUCCCUUGUGCUGCATT against NINJ1 | -0.061 (inactive) |
| CAUCCAUUAUGACCUGCUATT against ACO2 | -1.57 (active) |
| GGAACCUGGAGAUAUCAUUTT against FUT8 | 0.464 (inactive) |
| GGUAAUGCUUUAUUCCAAATT against ZNF677 | -0.441 (inactive) |
| GGCUCAACAUGGACCGGAUTT against BCAT2 | 0.0438 (inactive) |
| GGCCGUAACCUCAACCGUUTT against SNX33 | -0.246 (inactive) |
| GAAAGAAGAAUAUACUGAUTT against RBBP6 | -0.212 (inactive) |
| GAAGAGCAGUGUACCAUCATT against STARD8 | -0.135 (inactive) |
| GCAGUUACCCGCAUACCAATT against CALCR | -0.404 (inactive) |
| CCCUCAAUCCAGCACAAAATT against LILRA4 | 0.109 (inactive) |
| AGAUCUGCAUGAAACAACATT against VPS16 | 0.306 (inactive) |
| GUGUGGAUCUGUGGACUCATT against CRB2 | 0 (inactive) |
| GGAGCUUCCCUAUAGUGAATT against HDAC3 | 0.579 (inactive) |
| GAGCGAGUCUACAAGUGUATT against REST | 0.416 (inactive) |
| GAAGCUUGAGGAACACGAATT against GOLGB1 | 0.0851 (inactive) |
| GGACCUGUAUUGGGAACAATT against ASPHD2 | -0.719 (inactive) |
| CUGCAGUUCUUAAUACGAATT against PSMD1 | -1.61 (active) |
| CUGCGGACCCAAUACAUGATT against ARID3A | -1.11 (active) |
| GCCCUGACAUUUCCCGAAATT against FOXJ2 | -0.627 (inactive) |

| Sequence | median seed-adjusted z-score |
| --- | --- |
| CGAGCUACAGGAACAUCUUTT against LSS | -0.302 (inactive) |
| GCUGCGUCUCCCUUCCAAATT against GP1BB | -0.711 (inactive) |
| CAGAGGUUGUGACACGAAATT against PAK1 | -0.168 (inactive) |
| CAACUCCGUGGUUACCAAATT against PQBP1 | -1.12 (active) |
| GCAUUGGUGUAUGGAAUUATT against SLC6A15 | 0.0939 (inactive) |
| GAAGAUAUGCAACAGCCUATT against UNC5B | -0.0207 (inactive) |
| GAAUAUCUAGGUACAUGGATT against ADCY10 | -0.573 (inactive) |
| CUAGUGAUCUUUUAGAGUUTT against CSGALNACT2 | 0.236 (inactive) |
| AGCUCACCAGAGAAAUUUUTT against CHDH | 0.0241 (inactive) |
| CUUCCUAGGUUACAAGUAATT against FAM84B | -0.431 (inactive) |
| GGACCACAGACAUAGUAGATT against NCOA5 | 0.947 (inactive) |
| CACUGAAGCUGUACAACAATT against TSHR | 0.851 (inactive) |
| GCAUUUCACCAUUCAAACATT against PCSK9 | 0.146 (inactive) |
| CGACUCUGACACCACCAUATT against GOSR2 | -1.25 (active) |
| GCAGCUACAGGUCAUCUCATT against DGAT2 | 0.195 (inactive) |
| AGGUGAUGUCGGUCGGAGATT against RAB24 | 0.123 (inactive) |
| GAGACUAUAUCUACAUGAATT against SLITRK3 | -0.564 (inactive) |
| GCUUAUUUAUGUAUCAAUATT against ADRB1 | 1.06 (active) |
| GGACUUCUGAAAAUUCGCATT against EP400 | 1.83 (active) |
| CCUCAAUACUCCGCAAAUATT against NMNAT2 | -1.58 (active) |
| CCAAGAUGCGAUCCUCCAATT against HOXA4 | 0.194 (inactive) |
| GCCUCCUACUACUUCCGUUTT against SLC6A8 | -0.0673 (inactive) |

| Sequence | median seed-adjusted z-score |
| --- | --- |
| GGCCUUACUUAUUUGUGGATT against MAP2K5 | 0.986 (inactive) |
| AGAAAUUGGUGUUCAGAAUTT against GTF2F2 | -1.14 (active) |
| CCUUGUGCGUUACAGAAGATT against SCARA3 | -0.05 (inactive) |
| GGAUUGAGCGCAUCAAGGUTT against GNG7 | -0.205 (inactive) |
| CAUUCGCAUUCAGUCCAUATT against FRAP1 | -1.02 (active) |
| CCAUCCUUAGAGUUCCUUATT against SLC23A3 | -0.254 (inactive) |
| GGAUAUGCAUGCAAUCAAATT against ADAM23 | -0.0279 (inactive) |
| GAGUCGAACUUUACUGUCUTT against MLL2 | -2.11 (active) |
| GGGUUACAGCUAAAAUUGUTT against OC90 | 0.216 (inactive) |
| AUACUGACUUCAUAGAAAATT against RGS2 | 0.00236 (inactive) |
| CACUAGAUCGCGAUAAUAATT against DDB1 | 0.231 (inactive) |
| GAGCUGACUUCGGAACUAATT against LCN2 | 0.123 (inactive) |
| CAGUUACUAUAAAAACCGATT against ZNF711 | 0.254 (inactive) |
| GGUUCUCAGGAGCACCAGATT against OASL | 1.02 (active) |
| GCAAAUGGGAGGUUGGAAATT against ZIK1 | -0.0627 (inactive) |
| GAUACGAAAUGGUGUUAAATT against POLG2 | 0 (inactive) |
| GGGACGAGAUGGUAAAGAATT against ATP2B2 | 1.37 (active) |
| AAGACAUGAUGUUCCACAATT against ADCY6 | -0.0652 (inactive) |
| ACUGACAUUUUUCAACUCATT against ALDH1L1 | 0.0289 (inactive) |
| GAUCCAGAAGGGUAGUUAUTT against SERPINB2 | -0.0739 (inactive) |
